Most compounds without a hit are left out; they make up all but 4.2% or so of the library.
tim10-1 inh: inhibits growth of tim10-1 mutant yeast | S. cerevisiae tim10-1 ts strain growth, BacTiter-Glo, 24 h | inhibition, % at 20 µM | 2.2% of 330,000 active | AID 463190;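 active means inhibition of at least 40%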;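 further: mutant grown at 25 °C; 0% = DMSO wells with yeast and 100% = wells holding no yeast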
V-ATPase pHluor: regulators of yeast V-ATPase proton transport; S. cerevisiae, pHLuorin cytosolic pH fluorescence; response, % at 10 µM; 0.37% of 350,000 active; AID 504577; in the data active means response mostly above about 7.3%, no sharp cut-off; inactive means mostly below about 5.4%; further: actives read high
NALP1 inh: NALP1 inhibition; S. cerevisiae NALP1/ASC/caspase-1 growth, X-gal OD620, 72 h; inhibition, % at 10 µM; 0.61% of 280,000 active; AID 2071; in the data active means inhibition mostly above about 24%, no sharp cut-off; inactive means mostly below about 32%
tim23-1 inh: tim23-1 yeast growth inhibition; inhibition, % at 20 µM; AID 463212; 1.3% of 330,000 active; S. cerevisiae tim23-1 growth, BacTiter-Glo luminescence, 24 h;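 active means growth inhibition of the mutant yeast at or above 50%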;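 further: temperature-sensitive mutant grown at 25 °C; plate controls were DMSO-treated mutant yeast for no effect and medium wells lacking yeast for full effect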
TIM10 inh: inhibits growth of TIM10 yeast strain | inhibition, % at 10 µM | 1.4% of 330,000 active | S. cerevisiae TIM10 strain growth, BacTiter-Glo luminescence, 24 h;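 active means inhibition of 40% or more at the single tested concentration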;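 further: wild-type TIM10 isogenic control strain grown at permissive 25 °C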
NLRP3 yeast inh: blocks the NALP3 inflammasome reconstituted in yeast; Yeast reconstituted NLRP3/ASC/caspase-1, beta-gal luminescence, 24 h; inhibition, % at 10 µM; 0.39% of 330,000 active;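 active means inhibition of 50% or more; inactive means inhibition below 50%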;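 further: plate controls were induced DMSO wells for no effect and uninduced yeast grown without galactose for full effect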
tim10-1 conf: tim10-1 yeast growth inhibition, confirmed; S. cerevisiae tim10-1 ts strain growth, BacTiter-Glo, 24 h; shares compounds with tim10-1 inh; AID 463213; inhibition, % at 20 µM; 56% of 7,400 active;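 active means inhibition of yeast growth at or above a set limit in either of two repeat tests at 20 µM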;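 further: tim10-1 mutant grown at permissive 25 °C to find synthetic lethal compounds; 0% = DMSO yeast wells and 100% = medium wells without yeast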
TIM10 conf: TIM10 yeast growth inhibition, confirmed. inhibition, % at 10 µM. shares compounds with TIM10 inh. S. cerevisiae tim10 strain growth, BacTiter-Glo luminescence, 24 h. AID 463215. 63% of 4,600 active;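 active means inhibition of yeast growth at or above a set limit in either of two replicates at 10 µM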;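 further: this counterscreen used the strain with wild-type TIM10; 0% = yeast with DMSO and 100% = medium wells lacking yeast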
tim23-1 confirm: tim23-1 yeast growth inhibition, confirmed; shares compounds with tim23-1 inh; S. cerevisiae tim23-1 growth, BacTiter-Glo luminescence, 24 h; inhibition, % at 20 µM; 83% of 4,400 active; AID 463218;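 active means inhibition above about 39% in either of two replicate wells at 20 µM, limit read from the data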;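 further: temperature-sensitive tim23-1 mutant grown at 25 °C; 0% = DMSO wells with yeast and 100% = medium wells without yeast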
Active calls of the source: *; / = no result shown.

SMILES	tim10-1 inh	V-ATPase pHluor	NALP1 inh	tim23-1 inh	TIM10 inh	NLRP3 yeast inh	tim10-1 conf	tim23-1 confirm	others
Cc1ccccc1NCC(=O)Nc1cc(S(=O)(=O)N2CCCCC2)ccc1C	13.2	-2.7	/	15.7	17.5	9.9	/	/
O=C(Nc1ccc(Cc2ccncc2)cc1)c1ccc([N+](=O)[O-])o1	67.1*	0.6	/	70.8*	44.9*	2.6	59.0*	57.5*	TIM10 conf=43.0*
COc1ccc(-c2n[nH]c(C)c2-c2cscn2)c(O)c1	1.5	-0.9	-4.8	8.7	9.7	7.5	/	/
O=c1c2ccc(Cl)cc2[nH]c(=S)n1CCCN1CCOCC1	6.9	0.5	-33.6	8.4	-6.9	10.4	/	/
CC1=NN(c2ccc(Cl)cc2)C(=O)C1C(c1cccc(O)c1)c1c(C)[nH]n(-c2ccc(Cl)cc2)c1=O (centres undefined)	48.0*	-4.7	11.5	57.1*	37.4	2.8	28.9	51.4*
COc1ccc(/C(N)=N/OC(=O)c2ccco2)cc1	2.8	-8.0	29.1	11.5	9.6	14.0	/	/
O=C(CCSc1nc(-c2ccco2)cc(C(F)(F)F)n1)NCCN1CCOCC1	27.5	2.0	-8.8	7.9	5.8	17.3	/	/
O=C(CSc1ccc(Br)cc1)NCC(c1cccs1)N1CCOCC1 (centres undefined)	23.3	-2.5	/	18.2	13.6	5.3	/	/
Oc1ccc(Cl)cc1/C=N/c1nccs1	44.9*	-3.9	-13.0	54.9*	30.0	16.1	43.8*	29.8
Cc1ccc(NC(=O)NCCCCc2ccccc2)cc1	0.2	-2.4	14.7	4.7	-2.8	26.9	/	/
O=S(=O)(c1cccs1)N1CCN(c2ccnc3cc(Cl)ccc23)CC1	45.4*	-5.0	-7.1	51.3*	23.4	19.1	35.2*	44.3*
CCOc1ccc(-n2cc(-c3ccccc3)c3c(N4CCOCC4)ncnc32)cc1	34.8	-1.8	13.4	19.6	4.4	-2.0	/	/
O=C(NC(=S)NCc1ccccc1)c1ccccc1F	40.1*	10.6	12.2	51.3*	22.2	-3.9	26.9*	24.9
Cc1nc2ccccc2c(=O)n1/N=C/C=C/c1ccccc1	20.5	3.0	-5.8	27.4	25.8	-5.2	/	/
O=C(Nc1cc([N+](=O)[O-])ccc1Cl)C(Sc1ccccc1)c1ccccc1 (centres undefined)	11.9	4.5	13.6	-3.4	18.2	-9.9	/	/
CC(Oc1ccc(F)cc1)c1ccnc2nc(/N=C/N(C)C)nn12 (centres undefined)	-11.5	0.4	6.4	-2.3	-17.1	6.0	/	/
O=C(Nc1cc(Cl)ccc1-n1cncn1)c1ccc([N+](=O)[O-])o1	71.7*	2.0	/	66.3*	48.1*	10.3	57.7*	50.0*	TIM10 conf=55.8*
CCN(CC)C(=O)C[n+]1ccc(C(N)=O)cc1	9.4	1.9	16.0	-1.1	2.5	1.7	/	/
O=S(=O)(/N=C(\Sc1ccc(Cl)cc1)c1ccccc1)c1ccccc1	44.9*	0.1	-6.3	55.3*	34.4	3.8	40.0*	81.2*
COc1ccccc1NC(=O)c1ccc(NC(=O)COC(=O)C2CCCCC2)cc1	34.7	-2.0	28.8	23.9	-1.3	6.4	/	/
CCOc1ccc(C(=O)/C=C/c2cn(CN3CCN(C)CC3)c3ccccc23)cc1	40.2*	-2.2	-0.6	67.8*	38.9	37.4	20.1	51.0*
CCC(=O)Nc1ccc(NC(=O)c2ccco2)c(OC)c1	19.8	5.2	0.8	20.2	8.0	9.2	/	/
Cc1cccc(CN2C(=O)/C(=C\c3ccc(C(=O)NCCCN4CCN(C)CC4)cc3)Oc3ccccc32)c1	43.5*	1.2	35.3	61.8*	5.0	18.2	-17.8	46.1*
O=C(O)CCCn1c(=S)[nH]c2c(sc3ccc([N+](=O)[O-])cc32)c1=O	-8.1	-0.1	1.5	14.5	3.5	6.6	/	/
Cc1cccc(N2CCN(C(=O)Cn3cccc3)CC2)c1C	-12.1	-2.3	-10.1	8.3	-2.3	17.8	/	/
SMILES	tim10-1 inh	V-ATPase pHluor	NALP1 inh	tim23-1 inh	TIM10 inh	NLRP3 yeast inh	tim10-1 conf	tim23-1 confirm	others
CCc1ccc2oc(-c3ccc(OC)cc3)cc(=Nc3cccc(C(=O)O)c3)c2c1	16.2	0.6	4.2	20.5	15.3	39.9	/	/
CC12CCC(C(=O)N(CSC(=S)N/N=C\c3ccccc3Cl)C1=O)C2(C)C (centres undefined)	40.5*	5.1	7.3	58.6*	57.0*	8.4	22.8	41.4*	TIM10 conf=-22.8
CCOC(=O)CC1=NN(c2ccccc2)C(=O)/C1=C\c1ccc(N(C)C)cc1	43.2*	-1.3	14.8	51.5*	51.2*	17.8	42.8*	53.1*	TIM10 conf=53.4*
NC(=O)CSc1nnc2ccc(-c3ccc(Cl)cc3)nn12	15.0	-0.5	-19.6	11.3	22.0	-5.7	/	/
Oc1c(Cl)cc(Cl)cc1/C=N/NC(=S)NC1CC2C=CC1C2 (centres undefined)	48.0*	-5.0	-12.0	56.6*	36.2	12.9	50.3*	71.5*
O=C(ONC1=NCCCCC1)c1c(F)cccc1F	50.8*	-3.3	35.9	53.1*	43.9*	7.3	45.0*	59.3*	TIM10 conf=33.3*
Cc1cccc(N2CCN(C(c3cccs3)c3nnnn3C(C)(C)C)CC2)c1C (centres undefined)	14.0	4.5	18.9	14.3	27.8	1.2	/	/
CCCOc1ccc(C(=O)NCC2OCCc3ccccc32)cc1OC (centres undefined)	17.2	1.6	5.9	15.6	2.2	25.5	/	/
Cc1noc(C)c1NC(=O)N(C)C[C@H]1OCCCC[C@@H](C)Oc2ccc(NC(=O)Nc3ccc(F)cc3)cc2C(=O)N([C@@H](C)CO)C[C@H]1C	/	2.5	/	/	/	/	/	/
COc1ccc(/C=C/C(=O)OC(C)CN2CCOCC2)cc1 (centres undefined)	6.7	-3.0	9.9	6.7	6.5	8.6	/	/
O=[N+]([O-])c1ccc(C=Nc2ccc(Cl)c([N+](=O)[O-])c2)s1	65.0*	145.2*	11.4	51.3*	85.4*	9.2	71.1*	77.3*	TIM10 conf=88.0*
COc1ccc([C@H]2Oc3cc(O)cc(O)c3C(=O)C2[C@@H]2C(=O)c3c(O)cc(O)cc3O[C@@H]2c2ccc(OC)cc2)cc1 (some centres undefined)	48.6*	/	26.2	60.5*	14.7	2.7	46.5*	48.9*
CCN(CC)CCNC(=O)c1ccc(NC(=O)c2cccc(S(=O)(=O)Nc3ccc(C)cc3)c2)cc1	9.4	2.0	32.4	7.0	-2.2	-2.8	/	/
O=c1[nH]c2ccccc2nc1-c1ccccc1	-14.6	-1.0	10.9	15.9	7.8	31.0	/	/
CCN1C(=O)/C(=C\C(=O)c2cccs2)c2cc(Br)ccc21	48.8*	-0.8	1.8	72.0*	74.0*	19.9	34.5*	24.8	TIM10 conf=64.7*
OCCCNc1nc(-c2ccc(Br)cc2)nnc1-c1ccc(Cl)cc1	41.7*	-2.5	34.3	53.7*	11.6	6.3	30.9*	58.5*
COc1ccccc1C/C(N)=N/OC(=O)/C=C/c1ccccc1	53.2*	3.6	-14.5	75.2*	82.9*	3.5	32.6*	76.2*	TIM10 conf=82.8*
O=S(=O)(NC12CC3CC(CC(C3)C1)C2)c1ccc(F)cc1	47.8*	-2.0	9.5	55.0*	12.1	32.5	29.9*	48.8*

High-throughput results deposited in PubChem by several laboratories.
